The list is not random: actives were taken first. Their share in the collection is about 7.3%.
NPC1 prom act: qHTS Assay for NPC1 Promoter Activators; Huh7 NPC1 promoter luciferase reporter, 24 h; Potency, µM (series often up to 9.22 µM), without a hit: top-dose activation, usual class: activators; 320,000 compounds, 2.4% hits; AID 485313, 2010; also: % of control where 0% means no effect; nearly all actives have a fitted effect of over 60% in size
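NPC1 promoter–luciferase Huh7 cells; 24 h compound; luminescence.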
Rab9 prom act: qHTS Assay for Rab9 Promoter Activators; 320,000 compounds, 2.8% hits; Potency, µM (top dose mostly 9.22 µM), for inactives: top-dose activation, negative = inhibition, most hits filed as activators; Huh7 Rab9 promoter-luciferase reporter, luminescence, 24 h; also: % of control where 0% means no effect; nearly all actives have a fitted effect of over 60% in size
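Measured in stably transfected Huh7 cells bearing a Rab9 promoter–luciferase construct: 24 h compound treatment at 37 °C, followed by luminescence detection.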
FLuc counter: qHTS profiling assay for firefly luciferase inhibitor/activator using purifed enzyme and Km concentrations of substrates (counterscreen for miR-21 project); 360,000 compounds, 6.9% hits; AID 588342, 2011; purified FLuc, Km substrates, luminescence inhibition; Luciferin 4-monooxygenase (Photinus pyralis), P08659; Potency, µM (series often up to 57.5 µM), for the others: at the top dose activity change, negative = inhibition, hits mostly inhibitors;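 also: plate controls were vehicle for no effect and reference inhibitor for full effect; nearly all actives have a fitted effect of over 55% in size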
Target sequence (P08659 whole entry, looked up): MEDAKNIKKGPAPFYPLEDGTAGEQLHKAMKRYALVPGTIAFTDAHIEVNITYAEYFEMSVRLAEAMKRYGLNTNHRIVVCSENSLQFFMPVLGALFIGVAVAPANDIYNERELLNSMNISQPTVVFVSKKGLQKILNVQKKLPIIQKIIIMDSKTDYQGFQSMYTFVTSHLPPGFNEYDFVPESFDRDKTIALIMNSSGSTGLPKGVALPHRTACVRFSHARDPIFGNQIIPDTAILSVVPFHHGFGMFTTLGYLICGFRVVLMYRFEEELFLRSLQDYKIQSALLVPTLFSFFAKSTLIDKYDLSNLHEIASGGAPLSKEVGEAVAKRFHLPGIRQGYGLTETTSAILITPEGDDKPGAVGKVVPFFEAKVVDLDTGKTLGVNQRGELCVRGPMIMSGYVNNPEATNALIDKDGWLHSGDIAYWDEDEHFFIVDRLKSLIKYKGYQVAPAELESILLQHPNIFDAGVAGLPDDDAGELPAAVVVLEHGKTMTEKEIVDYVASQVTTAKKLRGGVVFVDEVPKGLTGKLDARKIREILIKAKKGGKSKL
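Purified P. pyralis luciferase, 10 nM final, with Km-level 10 uM D-luciferin and 10 uM ATP in 50 mM Tris acetate pH 7.5, 10 mM Mg acetate, 0.01% Tween-20, 0.05% BSA; 6-point qHTS titration about 60 µM downward; luminescence read.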
SMN2 splice enh: qHTS Assay for Enhancers of SMN2 Splice Variant Expression. HEK293 SMN2-luciferase splicing reporter, luminescence, 30-36 h. Potency, µM (top dose mostly 46.1 µM), inactives show at the highest dose activity change, positive = activation, usual class: activators. 210,000 compounds, 2.8% hits. AID 1458, 2008; also: % of control where 0% means no effect; nearly all actives have a fitted effect of over 55% in size
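qHTS luciferase splicing reporter: luminescence rises when SMN2 exon 7 is included in transfected HEK293 cells. Compound exposure lasted 30-36 h at 37C, with 4.5 mM final sodium butyrate as control, followed by a ONE-Glo read.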
Luc counter: Counterscreen for Luciferase (Kinase-Glo TM) Inhibition. Kinase-Glo luciferase, ATP luminescence, 8 min. Potency, µM (top dose mostly 38.3 µM), without a hit: at the top dose activity change, negative = inhibition, hits mostly inhibitors. 200,000 compounds, 0.28% hits; also: % is scaled to controls: 0 for no effect and ±100 for the full control effect; nearly all actives have a fitted effect of over 60% in size
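Kinase-Glo luciferase light output from ATP and luciferin was measured with 10 uM ATP, within the enzyme's linear range. Buffer: 50 mM imidazole pH 7.2, 50 mM KCl, 7 mM MgCl2, 0.01% Tween 20, 0.05% BSA; luminescence read after 8 min at ambient temperature.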
ELG1 genotoxic: qHTS screen for small molecules that induce genotoxicity in human embryonic kidney (HEK293T) cells expressing luciferase-tagged ELG1; 330,000 compounds, 1.3% hits; AID 504466, 2011; HEK293T ELG1-luciferase reporter, luminescence, 16 h; Potency, µM (series often up to 46 µM), without a hit: at the top dose activity change, positive = activation, most hits filed as activators; also: % of control where 0% means no effect; nearly all actives have a fitted effect of over 60% in size
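HEK293T cells expressing luciferase-tagged ELG1 were treated with compound or DMSO for 16 hr at 37°C. Luciferase activity was then read after 30 min with ONE-Glo at room temperature; rising signal flags genetic stress.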
* hit, by the source's call; ? = inconclusive; . = no result given; [ ] = remark or other dose. Calls follow the shape of the dose curve; as a rule, active = well fitted curve in the direction sought with a large enough effect; inconclusive = small, poorly fitted or top-dose-only effect, or another doubt; inactive = no such curve, though single readings can be large; an effect the other way counts as inactive or inconclusive. Potency is read from the fitted curve at half-maximal effect.

SMILES	NPC1 prom act	Rab9 prom act	FLuc counter	SMN2 splice enh	Luc counter	ELG1 genotoxic
CCOC(=O)CSc1nc2ccc(NC(=O)c3ccccc3F)cc2s1	.	.	15µM*	.	.	.
O=C(O)CCCC(=O)Nc1cccc(C(=O)Nc2ccccc2C(=O)O)c1	-1%	-7%	?	.	1%	2%
O=C(NCC(c1ccco1)S(=O)(=O)c1cccs1)c1ccc(C(F)(F)F)cc1 (configuration not stated)	.	.	3%	.	.	.
Cc1ccccc1NC(=O)Cc1c(O)c2ccccc2[nH]c1=O	-1%	5%	3%	-11%	4%	2%
O=C(/C=C/c1ccc(O)cc1)c1cccs1	.	.	.	.	5.6µM*	.
CCOC(=O)C1(Cc2cccc(OC)c2)CCCN(C(=O)c2cc(C)[nH]n2)C1 (configuration not stated)	-3%	-2%	1%	.	0%	-5%
N#CC1=C(N)Oc2n[nH]c(-c3ccccc3)c2C12C(=O)Nc1ccccc12 (configuration not stated)	1%	-5%	-1%	5.6µM*	-1%	0%
COc1cccc2[nH]c3c(N4CCCCC4)ncnc3c12	28%	10%	13µM*	4%	2%	27%
CCOC(=O)c1ccc(-c2ccc(/C=N/NC(=O)CN(c3cccc(C)c3)S(C)(=O)=O)o2)cc1	15%	28%	-3%	?	-1%	14%
O=Cc1ccc(OC(=O)/C=C/c2ccccc2)cc1	-1%	5%	19µM*	.	.	1%
N/C(=N\OC(=O)c1ccco1)c1cccc(Br)c1	18%	18%	6.7µM*	?	10%	8.2µM*
Cc1cccc(NC(=O)CSc2nnc(-c3cccs3)o2)c1	.	.	-8%	.	.	.
O=C(Nc1ccc2c(c1)OCCO2)c1c(F)c(F)c(F)c(F)c1F	-1%	5%	2%	-4%	-6%	1%
COc1cccc(C=Nc2cccc3c(=O)[nH][nH]c(=O)c23)c1O	-3%	0%	0.6µM*	9%	?	?
Cc1cc(NC(=O)CSc2nnc(-c3ccc4c(c3)OCCO4)o2)no1	?	?	?	7.1µM*	11%	?
Cc1cc(C(=O)CN2C(=O)C(=O)N(Cc3ccco3)C2=O)c(C)n1CCc1ccccc1	1%	?	5%	.	.	0%
O=C1C(c2ccccc2)=[N+]([O-])c2ccccc21	13%	22%	12µM*	.	.	?
COc1cc(C(=O)N2CCN(C(=O)c3cc(-c4ccc(Br)cc4)n[nH]3)CC2)cc(OC)c1OC	1%	2%	11µM*	.	.	2%
Cc1nn(S(=O)(=O)c2ccc(F)cc2)c(C)c1S(=O)(=O)N1CCCCCC1	.	.	1%	.	.	.
CCN(c1ccccc1)S(=O)(=O)c1nnc(NC(=O)C(C)Oc2ccccc2)s1 (configuration not stated)	.	.	-19%	.	.	.
CC(=O)Nc1ccc(C(=O)Nc2nc(-c3ccccn3)cs2)cc1	-5%	-14%	?	11%	0%	-9%
COc1cccc(N/N=C/c2cccc(Br)c2O)c1	?	?	6.7µM*	.	.	?
NC(=O)Nc1ccc(C(=O)OCC(=O)Nc2sccc2C(N)=O)cc1	-7%	1%	?	.	.	1%
CCn1c(=O)n(CC)c2cc(N3CCCCC3)c(NC(=O)Nc3ccccc3Cl)cc21	.	.	0%	.	.	.
COC1=C/C(=C/c2c(N)n3nc(-c4ccc(C)cc4)sc3nc2=O)C=CC1=O	19%	28%	15µM*	?	-1%	?
SMILES	NPC1 prom act	Rab9 prom act	FLuc counter	SMN2 splice enh	Luc counter	ELG1 genotoxic
O=C(c1ccc(Cl)cc1)c1nnc(-c2ccncc2)o1	12%	14%	?	-17%	5%	2%
COc1ccccc1/C=N/NC(=O)c1cccc(NC(=O)c2ccccc2C)c1	-3%	1%	15µM*	.	.	-18%
COC(=O)C1=C(C(=O)OC)[C@@H]2N(C)c3ccc(OC)cc3[C@@]23C[C@@H](C(=O)OC)N(S(=O)(=O)c2ccc4c(c2)OCCN4C)C3=N1	.	.	.	?	2%[7.66 µM]	.
CCN(CC)c1nn2c(=O)c(C(=O)NCc3cccc(C)c3)cnc2s1	.	.	-2%	.	.	.
COc1ccc(C(CC(=O)NCc2ccccc2)N2Cc3ccccc3C2=O)cc1 (configuration not stated)	.	.	8%	.	.	.
COc1cc(C(=O)NCc2cn3ccccc3n2)cc(OC)c1OC	-4%	-3%	-2%	8%	3%	6%
Oc1ccc(O)cc1	-32%[46.1 µM]	-42%[46.1 µM]	.	9%	-3%	.
O=C1NC(=O)/C(=C/c2ccc(O)cc2)S1	30%	?	15µM*	.	4%	?
Cn1c(=O)c(=O)n(C)c2cc(S(=O)(=O)N3CCCC3C(=O)Nc3cccc(F)c3)ccc21 (configuration not stated)	.	.	0%	9%	.	.
COc1ccc(CCN(C)CCC(=O)Nc2cc(C)ccc2C)cc1OC	1%	-2%	13µM*	-7%	-1%	-1%
CC(=Nc1ccc(C)cc1C)c1sc2ccccc2c1O	?	3.5µM*	0.76µM*	11µM*	-3%	?
Cc1ccc(/C=N/NC(=O)c2csc3c2CCCC3)cc1	0%	24%	11µM*	24%	-1%	?
Cn1/c(=N/N=C/c2ccc([N+](=O)[O-])cc2)sc2ccccc21	24%	6%	2.1µM*	17%	-1%	?
CC1CCc2c(sc3[nH]c(=S)n(C)c(=O)c23)C1 (configuration not stated)	12%	23%	19µM*	.	.	-6%
O=C(CC1CC2CCC1C2)OCC(=O)c1c[nH]c2ccccc12 (configuration not stated)	0%	6%	15µM*	8%	3%	5%
CC(C)n1cc(/C=N\NC(=O)c2cc3c(ccc4ccccc43)o2)c2ccccc21	-3%	16%	?	-22%	-2%	1%
CCc1nnc(NS(=O)(=O)c2ccc(N/C=C\C(=O)c3ccc(F)cc3)cc2)s1	3%	-3%	19µM*	-1%	0%	0%
Cc1ccc(OCC(=O)Nc2ccc(OCc3cc(=O)n4ccsc4n3)cc2)cc1	.	.	1%	10%	.	.
COc1ccc(NS(=O)(=O)c2ccc(NS(=O)(=O)c3ccc4c(c3)OCCO4)cc2)cc1	.	.	?	-4%	.	.
CNC(=O)C1CCC(Cn2c(=O)c3sccc3n(CC(=O)NCc3ccccc3)c2=O)CC1 (configuration not stated)	.	.	4%	.	.	.
Oc1ccc(Cl)cc1CNc1ccc(Br)cn1	0%	1%	19µM*	.	4%	?
O=C(Nc1nnc(CSCc2ccc(Cl)cc2)s1)c1cccc([N+](=O)[O-])c1	6%	-2%	-14%	-23%	0%	-3%
Cc1ccc(N2C(=O)c3oc4cc(C)c(C)cc4c(=O)c3C2c2cccc(O)c2)nc1 (configuration not stated)	.	.	4%	5%	.	.
